This is a sample that favours compounds with a hit; in the whole collection about 1.3% have one here.
E coli Lon inh = inhibits E. coli Lon protease; purified E. coli Lon protease, fluorescence polarization; inhibition, % at 7.94 µM; 0.42% of 360,000 active; in the data active means inhibition above about 13%, passing the limit was not always enough;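 further: 0% = enzyme with probe and DMSO and 100% = no enzyme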
GLD-1 RNA inh = GLD-1-TGE RNA interaction inhibition (C. elegans) | Q17339 | purified GLD-1 + fluorescein TGE RNA, fluorescence polarization | inhibition, % at 5.96 µM | 0.44% of 320,000 active;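 active means percent inhibition above a per-plate cutoff, the plate mean of test compounds plus 3 SD, cut at about 30% in these data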;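 further: 0% = DMSO wells with GLD-1 and probe and 100% = wells lacking GLD-1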
EBV gp42 block = EBV gp42 inhibition; Q1HVG2; Fluorescence polarization binding assay, mP read-out; inhibition, % (tested at 21.74 µM); 0.42% of 220,000 active; in the data active means inhibition above about 50%
BCLXL inh = inhibitors of human Bcl-xL; Q07817; GST-Bcl-xL / FITC-Bim BH3 peptide fluorescence polarization; inhibition, % at 10.9 µM; 0.7% of 320,000 active; AID 2129;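 active means inhibition above the mean of all tested compounds plus 3 SD, cutoff set per campaign, cut at about 30% in these data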;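 further: 0% = DMSO wells and 100% = unlabeled Bim-BH3 peptide competitor; inhibitors lower millipolarization by displacing the labeled peptide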
MEX-5 binding = C. elegans MEX-5 TCR-2 RNA binding activity; MEX-5/FITC-TCR2 RNA binding, fluorescence polarization; active compounds read low; activity score (negative = inhibition of binding), % at 10 µM; 0.38% of 300,000 active; AID 1832;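 active means inhibition past about -25% in most replicates, and total fluorescence under double the plate's negative control median, limit read from the data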;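 further: 0% = DMSO and -100% = 5 µM competing unlabeled TCR2 RNA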
Target sequence (Q9XUB2 whole entry, looked up): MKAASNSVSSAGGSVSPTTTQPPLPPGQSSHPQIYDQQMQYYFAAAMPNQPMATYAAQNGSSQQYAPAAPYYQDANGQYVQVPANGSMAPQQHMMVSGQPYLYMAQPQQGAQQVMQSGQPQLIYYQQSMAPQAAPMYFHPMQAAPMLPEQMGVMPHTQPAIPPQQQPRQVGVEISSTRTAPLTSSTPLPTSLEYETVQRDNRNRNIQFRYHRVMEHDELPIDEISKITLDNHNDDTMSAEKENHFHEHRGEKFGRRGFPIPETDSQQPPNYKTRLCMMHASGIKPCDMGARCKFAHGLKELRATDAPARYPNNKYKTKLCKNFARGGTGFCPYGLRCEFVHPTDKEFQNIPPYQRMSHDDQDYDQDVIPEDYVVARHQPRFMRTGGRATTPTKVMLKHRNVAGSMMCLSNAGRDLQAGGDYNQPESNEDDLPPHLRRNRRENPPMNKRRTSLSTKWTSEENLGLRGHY
* = called active by the depositor; i = inactive; nt = no result shown; + = active, no number.

SMILES | E coli Lon inh | GLD-1 RNA inh | EBV gp42 block | BCLXL inh | MEX-5 binding
CC1CC(C)CN(C(=O)c2ccc(S(=O)(=O)N3CCCC3)cc2)C1 (configuration not stated) | 8 | 3 | nt | -2 | 1
O=C(O)c1cc(-c2ccco2)nc2ccccc12 | 4 | 14 | -19 | 34* | -10
O=C(/C=C/c1cccc(Cl)c1)NCc1ccccc1 | 6 | -10 | 4 | -4 | 1
CC(=O)c1ccc(NC(=O)CSc2ccsc2[N+](=O)[O-])cc1 | -12 | nt | 51* | nt | -4
Cc1ccc(C(=O)Nc2cccc3ccccc23)cc1 | -8 | 6 | nt | -2 | -2
O=C(Cn1c2ccccc2c(=O)c2ccccc21)N/N=C/c1ccc(N2CCCC2)c([N+](=O)[O-])c1 | -3 | 8 | 74* | 4 | 0
O=S(=O)(NC1CCCC1)c1ccc(S(=O)(=O)NC2CCCC2)cc1 | 6 | 4 | -2 | 2 | -1
C=CCN1C=CC(=O)CC1 | 4 | 87* | -13 | 164* | 0
COc1ccccc1N1C(=O)C2C(C(=O)c3ccccc3)=NN(c3ccccc3)C2C1=O (configuration not stated) | -37 | -6 | 72* | 3 | -16
CCCN1C(=O)/C(=C/C=C2\N(CC)c3ccccc3C2(C)C)SC1=S | -158 | 25 | 127* | -49 | 3
Cc1ccc(S(=O)(=O)NNC(=O)C(=O)NNc2ccccn2)cc1 | -2 | 2 | -7 | 5 | -9
Cc1ccc(C(=O)O)cc1N1C(=O)c2cccc3c([N+](=O)[O-])ccc(c23)C1=O | 14 | 50* | nt | 82* | -24
Cc1ccccc1N=C1NC(=O)/C(=C/c2cccn2-c2cccc(C(=O)O)c2)S1 | nt | nt | 11 | nt | -6
CCc1cccc(C)c1NC(=O)Cn1c(NCCO)nc2ccccc21 | 1 | 4 | -18 | 0 | 0
COc1cc(CNCCc2ccccc2)cc(Cl)c1OCc1ccccc1 | 0 | -3 | 10 | 5 | nt
CN(CC(=O)Nc1ccc(F)cc1)C(=O)CCc1nc2ccccc2c(=O)[nH]1 | 4 | 0 | nt | 12 | -4
CC(=O)c1ccc(C(=O)Nc2sc3c(c2C(N)=O)CCN(Cc2ccccc2)C3)cc1 | i | -152 | nt | -43 | -37*
Cc1ccc(C)n1-c1sccc1C(=O)O | 6 | nt | 10 | nt | -36*
COC1(OC)N=C(N)C2(C#N)C(c3ccccc3)NC(C)=CC12C#N (configuration not stated) | -2 | 6 | -7 | 11 | -6
S=C1SC2(CCCCCC2)NC2=C1CCCCC2 | -4 | nt | nt | nt | nt
C(=NNc1ccc2ccccc2n1)c1ccccn1 | -153 | nt | nt | nt | nt
CC1=C/C(=C\C=C(C#N)C#N)N(C)c2ccccc21 | -68 | -182 | -29 | 35* | 3
Oc1c(C=Nc2cccc3cccnc23)sc2ccccc12 | nt | -152 | -17 | 80* | 4
Cc1ccc2c(c1)C(=O)CCN2 | -4 | 5 | 3 | 15 | -1
Cc1nc(NC(=O)c2ccccc2)sc1-c1csc(Nc2ccc(C(=O)O)cc2)n1 | -9 | nt | 71* | nt | -3
SMILES | E coli Lon inh | GLD-1 RNA inh | EBV gp42 block | BCLXL inh | MEX-5 binding
CC(C)NC(=O)C(=O)NNC(=O)CCc1ccccc1 | -3 | 7 | -13 | 1 | 0
O=[N+]([O-])c1cc(-c2ccc(/C=N/n3cnnc3)o2)ccc1Cl | 5 | -4 | nt | 1 | -40*
O=C(OC1C2C=CC1C1C(=O)NC21)c1ccccc1 (configuration not stated) | -5 | nt | nt | nt | nt
CC1CCN(CC(=O)N2c3ccccc3CC2C)CC1 (configuration not stated) | -2 | 0 | -20 | 5 | -2
CC(C)NC(=O)c1cc(-c2ccc(F)cc2OC(C)C)n[nH]1 | 0 | nt | nt | nt | nt
CC1(C(=O)NS(=O)(=O)c2ccc(Cl)cc2)CCN1C(=O)C1(c2ccc(Cl)cc2)CCC1 (configuration not stated) | -4 | nt | nt | nt | nt
O=[N+]([O-])c1ccc(-c2nc3ccc([N+](=O)[O-])cc3[nH]2)cc1 | -19 | -1 | 75* | 4 | -2

Assay outcomes: PubChem BioAssay, several laboratories
